This is a sample that favours compounds with a hit; in the whole collection about 3.1% have one here.
MITF TRPM1 inh: MITF TRPM1 promoter inhibition in SK-MEL-5 cells. SK-MEL-5 TRPM1 promoter luciferase, 24 h. inhibition, % at 12.5 µM. 0.83% of 330,000 active;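 active means mean inhibition across replicates of 60% or more, whatever share of single replicates reaches that level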
HIF-2a block: inhibitors of HIF-2a. AID 624352. inhibition, % at 18.8 µM. 786-0 RCC cells HIF-2a reporter, luciferase luminescence, overnight. 0.72% of 360,000 active;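 active means inhibition of the luminescence signal of 40% or more relative to plate controls, in a single-dose primary screen at 18.75 µM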
ABHD5 PLIN5 PPI: ABHD5-PLIN5 protein interaction inhibition | Q00G26+Q8WTS1 | Split G. princeps luciferase complementation, luminescence, 4 h | inhibition, % at 4 µM | 0.78% of 360,000 active | AID 602281;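 active means inhibition above the mean inhibition across every tested compound plus 3 SD, cut at about 22% in these data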;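 further: 0% = DMSO only wells and the 100% control is not disclosed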
Peg3 prom inh: inhibitors of Peg3 promoter | HeLa PEG-Prom luciferase reporter, luminescence, overnight | inhibition, % at 20 µM | 1.7% of 360,000 active;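 active means inhibition of at least 50% at 20 µM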
KKLEB tox: CF airway cell cytotoxicity counter-screen; AID 602141; KKLEB CF airway cells viability, ATPlite luminescence, overnight; stronger effect = lower value; cells stimulated with P. aeruginosa culture filtrate; 0.36% of 360,000 active; activity change (cytotoxicity), % at 5 µM;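 active means corrected activity change at or below -50% at 5 µM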
CF NFkB inh: cystic fibrosis NF-kB activation inhibition; KKLEB NF-kB-GFP reporter, PAF-induced, GFP fluorescence overnight; 0.86% of 360,000 active; inhibition, % at 5 µM; AID 588850;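 active means at least 50% inhibition at 5 µM, scaled per plate between neutral and stimulator controls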;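 further: PAF is a Pseudomonas aeruginosa culture filtrate used as stimulus; plate controls were PAF-stimulated DMSO wells for no effect and unstimulated DMSO wells for full effect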
An asterisk follows results filed as active; . = no result given.

SMILES | MITF TRPM1 inh | HIF-2a block | ABHD5 PLIN5 PPI | Peg3 prom inh | KKLEB tox | CF NFkB inh
Cc1ccc(S(=O)(=O)/N=C2\C=C(NS(=O)(=O)c3ccccc3)C(=O)c3ccccc32)c(C)c1 | 26 | -5 | -5 | -15 | -6 | 78*
Cc1ccc(CNC(=O)c2oc3ccc(S(=O)(=O)N4CCC5(CC4)OCCO5)cc3c2C)cc1 | 19 | 23 | -5 | 51* | -25 | 9
COc1ccc(N2C(=O)CC(Cc3ccccc3)C2=O)cc1 (centres undefined) | -7 | 2 | -4 | -6 | -6 | 5
O=C(CNC(=O)c1nn(Cc2ccccc2)c(=O)c2ccccc12)Nc1ccc(F)c(F)c1F | 4 | -8 | 0 | 2 | -56* | 47
COc1ccc(C(=O)CC(Nc2ccc([N+](=O)[O-])cc2)c2ccc(Cl)cc2)cc1 (centres undefined) | -15 | -39 | 8 | 25 | -16 | 4
CC(C)(CO)Nc1nc(Cl)nc(NC2CCCCC2)n1 | -2 | -22 | -7 | -18 | -2 | 27
Cc1cc(-c2n[nH]c(=S)n2/N=C/c2ccccc2[N+](=O)[O-])n[nH]1 | 9 | 9 | 1 | 51* | 6 | 0
O=c1[nH]c(C2CCCN(S(=O)(=O)c3cccc(Cl)c3)C2)nc2c1nnn2Cc1ccc2c(c1)OCCO2 (centres undefined) | -15 | 23 | 13 | 51* | 13 | 17
C#CCN(C[C@@H]1[C@@H](OC(=O)Nc2c(C)noc2C)[C@@H](OC(=O)Nc2c(C)noc2C)Cn2c(=O)n(CCCCCC)c(=O)n21)S(=O)(=O)c1ccc(C)cc1 | . | 18 | -5 | -20 | 6 | 4
O=C(O)CCc1ccc(-c2cccs2)o1 | -6 | -2 | 70* | 16 | -6 | 1
Cn1c(SCC(=O)NCc2ccco2)nnc1C1CCCC1 | -16 | 11 | -2 | 4 | 13 | -29
CCOc1ccc2nc(SCC(=O)NNC(=O)c3ccco3)c(C)cc2c1 | 3 | -3 | -2 | 6 | 2 | 4
COc1ccc(-c2cc(C#N)nc(Oc3ccc(Cl)cc3)n2)cc1 | -10 | 11 | 2 | 19 | -13 | 25
O=C(Nc1ccc(Cl)c(Cl)c1)Nc1nnc(-c2ccncc2)s1 | 2 | 4 | -4 | 24 | -56* | 76*
C/C(=N\OCC(=O)OCC(=O)NCc1ccccc1)c1ccc2c(c1)OCO2 | 0 | 17 | 4 | 10 | 5 | 1
CCCNC(=O)c1ccc(N2CCC3(CC2)CC(c2cccc(Br)c2)=NO3)c(NC(=O)c2ccc(Cl)c([N+](=O)[O-])c2)c1 | 44 | 12 | 0 | 73* | -1 | -4
COc1cc(C2C(C#N)=C(N)Oc3cc4c(cc32)OCO4)cc(OC)c1OC (centres undefined) | 77* | 22 | -1 | -23 | -10 | 48
Cc1nonc1OCCNc1ccc([N+](=O)[O-])cc1[N+](=O)[O-] | 25 | 4 | 5 | 65* | 0 | 0
CCn1c(SCC(=O)Nc2cccc(NC(C)=O)c2)nc2c([nH]c3ccccc32)c1=O | 26 | 17 | 0 | 30 | -52* | 61*
CCCc1cc(=O)n2[nH]cc(-c3ccc(Cl)cc3)c2n1 | 21 | 5 | -3 | 57* | -12 | 36
CCC(C)n1ncn(-c2ccc(N3CCN(c4ccc(OCC5COC(Cn6cncn6)(c6ccc(Cl)cc6Cl)O5)cc4)CC3)cc2)c1=O (centres undefined) | 14 | 24 | 8 | 21 | -2 | 63*
CC(=O)Nc1ccc(SCC(=O)c2cc(C)n(-c3ccccc3F)c2C)cc1 | 0 | 50* | 0 | 18 | 11 | -25
CCCCn1c(N)c(N(CC)C(=O)CSc2nnc(-c3ccco3)n2CC)c(=O)[nH]c1=O | 4 | 4 | 2 | -8 | 7 | -14
O=C(CSc1nc2ccccc2c(=O)n1-c1ccc(SC(F)F)cc1)Nc1ccc(N2CCOCC2)cc1 | 10 | 4 | -3 | 6 | -66* | 66*
CCOC(=O)Cn1c(=NC(=O)c2ccc([N+](=O)[O-])s2)sc2ccccc21 | 73* | 13 | 2 | -9 | -6 | -3
SMILES | MITF TRPM1 inh | HIF-2a block | ABHD5 PLIN5 PPI | Peg3 prom inh | KKLEB tox | CF NFkB inh
O=C(/C=C/c1ccccc1)c1ccccn1 | -29 | -142 | 23* | -144 | -6 | 7
CCOC(=O)/C(=N/Nc1ccc(Cl)cc1)S(=O)(=O)c1ccccc1 | -8 | -79 | 2 | -50 | -1 | 0
Cc1cccc(CNC(=O)c2ccc3nc(Cc4ccccc4F)oc3c2)n1 | -79 | -239 | -4 | -227 | -10 | -74
Cc1nc2sc(C(=O)O)c(N)c2c2c1COC(C)(C)C2 | -7 | -9 | -18 | -40 | 2 | 15
COc1cc2c(cc1NC(=O)CN1C(=O)NC3(CCc4ccccc43)C1=O)oc1ccccc12 (centres undefined) | 3 | -41 | 35* | 57* | -8 | 2
CCOc1cccc(/C=N/NC(=O)c2cc(C3CC3)[nH]n2)c1O | 61* | -24 | -1 | 35 | -3 | 7
O=C(NCc1ccccc1)C1c2ccccc2Oc2ccccc21 | 7 | 6 | -1 | -1 | 6 | 12
O=C1N[C@@H](Cc2c[nH]c3ccccc23)COC(=O)[C@@H](Cc2ccc(F)cc2)CC/C=C/C[C@@H]1CC(=O)N(CCO)Cc1ccccc1 | 28 | -23 | -1 | 19 | 22 | 7
COc1cc(/C=C(/C#N)C(=O)Nc2ccc(C)cc2)ccc1Oc1nc(Cl)ncc1F | 13 | 13 | -4 | 51* | -20 | 14
CC1(c2ccc(OC(F)F)cc2)NC(=O)N(CC(=O)N2c3ccccc3NC(=O)C2(C)C)C1=O (centres undefined) | 6 | 10 | -9 | 19 | -3 | 20
CCCC(=O)Nc1ccc(-c2csc(N/N=C\c3ccncc3)n2)cc1 | 1 | -174 | 7 | 68* | 0 | -26
c1ccc(CNc2nc(-c3ccccc3)nc3ccccc23)cc1 | -9 | -2 | -3 | 15 | -6 | 5
Cc1cccc(NC(=O)CSc2nc(NS(=O)(=O)c3ccccc3)cc(=O)[nH]2)c1 | 0 | 16 | -10 | 16 | 5 | -4
Cc1ccc(NC(=O)c2noc(C(C)C)c2[N+](=O)[O-])cc1 | 10 | -78 | 5 | -21 | 8 | -2
O=C1C(=Cc2ccc(Cl)cc2)Cc2ccccc21 | . | -197 | 14 | . | . | .
O=C(Nc1ccc(C(F)(F)F)cc1)c1cc(-c2cccnc2)nc2ccc(Br)cc12 | 2 | -3 | 6 | 42 | -14 | 0
CCN1C(=O)/C(=C\C(=O)c2cccs2)c2cc(Br)ccc21 | 40 | 23 | 6 | 24 | -2 | -7
COc1ccc(CC(=O)NNC(=O)COc2ccc(F)cc2)cc1S(=O)(=O)N1CCOCC1 | -3 | 0 | 6 | 5 | 0 | -11
CCOC(=O)c1c(N)n(-c2ccc(N)cc2)c2nc3ccccc3nc12 | -3 | 15 | 7 | 17 | -8 | 4
COc1ccc2nc3c(cc2c1)c(NC(=O)CC(C)C)nn3CC(C)C | -14 | -20 | 2 | 34 | 1 | -1
O=C(NCCCN1CCOCC1)c1ccc2c(c1)N(Cc1ccccc1)C(=O)c1ccccc1S2 | 18 | 16 | 0 | 9 | -13 | 4
O=C(Nc1nnc(SCc2ccc(F)cc2)s1)c1cccnc1Cl | -5 | -8 | 3 | -13 | -3 | 6
CCCC[C@@H](CNC)NC[C@H](NCCCCC1CCCCC1)C(C)C | 78* | -2 | 12 | 104* | -11 | 23
